Source: PubChem BioAssay (National Center for Advancing Translational Sciences (NCATS))
Rows were chosen to be rich in hits. Some 21% of all compounds tested hit in one or more screens of this group.
Sm TGR block – qHTS Assay for the Inhibitors of Schistosoma Mansoni Peroxiredoxins; Schistosoma mansoni thioredoxin glutathione reductase (TGR), Q962Y6; purified TGR, DTNB reduction, TNB absorbance 405 nm; Potency, µM (series often up to 114 µM), most hits filed as inhibitors; 3% of 360,000 active; AID 485364, 2010; note: nearly all actives have a fitted effect of over 60% in size
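Kinetic colorimetric format: TGR-catalysed, NADPH-driven DTNB reduction monitored via TNB absorbance. Enzyme dispensed at 20 nM; compound exposure 15 min at room temperature before reaction start.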
Pf growth 48h – Primary qHTS for delayed death inhibitors of the malarial parasite plastid, 48 hour incubation | P. falciparum luciferase growth in erythrocytes, 48 h | Potency, µM (series often up to 28.7 µM), hits mostly inhibitors | 5.9% of 310,000 active | AID 504832, 2011
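Here the parasites carry a stable luciferase gene and grow inside erythrocytes in Albumax-based RPMI medium with compound for one erythrocytic cycle. Activity is scored as loss of luminescent signal.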
Pf growth 96h – Primary qHTS for delayed death inhibitors of the malarial parasite plastid, 96 hour incubation. Potency, µM (titrated, usually from 28.7 µM), usual class: inhibitors. AID 504834, 2011. P. falciparum luciferase reporter growth, 96 h. 6.9% of 320,000 active
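Readout is luminescence from an integrated firefly luciferase in P. falciparum. Red cells, 2% hematocrit and 0.05% parasitemia final, were cultured with compound through two parasite generations (96 hours) at 37 C, 5% CO2.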
NS1 inh – qHTS Assay for Inhibitors of Influenza NS1 Protein Function; Potency, µM (doses to about 46.1 µM); 0.4% of 270,000 active; calls by dose curve; note: actives are rising curves; nearly all actives have a fitted effect of over 50% in size
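In this qHTS, NS1 from influenza A is expressed in budding yeast, where it slows growth. Cells are switched from glucose to 2% galactose medium (pH 6.0, -URA), treated with compound, and growth recovery is read at OD600.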
Cycloheximide cs – Cycloheximide Counterscreen for Small Molecule Inhibitors of Shiga Toxin; cell reporter, cycloheximide protein synthesis inhibition counterscreen; max response, %; 12% of 300,000 active; AID 2314, 2010; in the data active = max response mostly above about 13%, no sharp cut-off; inactive = mostly below about 14%; note: read at 38.3 µM for the half of the compounds with a filed dose
Shiga toxin inh – A qHTS for Small Molecule Inhibitors of Shiga Toxin | inhibition, % at 38.7 µM | Vero cells, Shiga toxin protein synthesis inhibition reporter | 9.2% of 290,000 active | AID 2315, 2010; in the data active = inhibition mostly above about 28%, no sharp cut-off; inactive = mostly below about 43%
A number is an active result. Unless noted, calls come from the whole dose curve; as a rule, active = well fitted curve in the direction sought with a large enough effect; inconclusive = small, poorly fitted or top-dose-only effect, or another doubt; inactive = no such curve, though single readings can be large; an effect the other way counts as inactive or inconclusive.

For CCc1ccccc1NC(=O)Nc1ccc(F)cc1F the results were Sm TGR block inactive, Pf growth 48h inactive, Pf growth 96h inconclusive, Cycloheximide cs inactive and Shiga toxin inh inactive.
CCOC(=O)/C(C(=O)Nc1ccccc1Cl)=C1/NC(C)(C)Cc2ccccc21 was read as Sm TGR block inactive, Pf growth 48h inactive, Pf growth 96h inactive, NS1 inh inactive, Cycloheximide cs inactive and Shiga toxin inh inactive.
`CCOC(=O)Cc1csc(NC(=O)c2ccoc2C)n1` gave Sm TGR block inactive, Pf growth 48h inactive, NS1 inh inactive, Cycloheximide cs 29 and Shiga toxin inh 84.
`O=C(NC(=S)N1CCc2ccccc21)c1ccccc1Br` gave Sm TGR block inactive, Pf growth 48h inactive, Pf growth 96h inconclusive, NS1 inh inactive, Cycloheximide cs 25 and Shiga toxin inh 96.
`COc1ccccc1OCCCN1C(=O)C(=O)c2cccc(C)c21` gave Sm TGR block 3.16µM, Pf growth 48h inconclusive, Pf growth 96h inactive, NS1 inh inactive, Cycloheximide cs inactive and Shiga toxin inh inactive.
For O=C(Nc1ccccc1Cl)c1cccc(NC(=O)C2CCCC2)c1 the results were Sm TGR block inactive, Pf growth 48h inactive, Pf growth 96h inactive, NS1 inh inactive, Cycloheximide cs 12 and Shiga toxin inh inactive.
`CC(C)C(=O)NC(=S)Nc1sc2c(c1C(N)=O)CCCC2` gave Sm TGR block inactive, Pf growth 48h inactive, Pf growth 96h inactive, NS1 inh inactive, Cycloheximide cs 24.7 and Shiga toxin inh 36.1.
Screening O=C(N/N=C/c1cn(-c2ccccc2)nc1-c1cc2ccccc2o1)c1c[nH]c2ccccc12 returned Pf growth 48h 3.29µM, Pf growth 96h inconclusive, NS1 inh inactive, Cycloheximide cs 44.9 and Shiga toxin inh 133.5.
For Cn1c(=O)c(C(=O)Nc2ccccn2)c(O)c2ccccc21 the results were Sm TGR block inactive, Pf growth 48h inactive, Pf growth 96h 10.4µM, NS1 inh inactive, Cycloheximide cs 33.3 and Shiga toxin inh 44.1.
For COc1ccc2c(c1)c1c(c(=O)n(CCc3ccccc3)c(=O)n1Cc1ccc(Cl)cc1)n2C the results were Sm TGR block inactive.
COc1ccc(CCNC(=O)c2ccc(Cl)c(S(=O)(=O)N3CCCC3)c2)cc1 was read as Sm TGR block inactive, Pf growth 48h 11.7µM and Pf growth 96h 6.57µM.
`COc1ccc(CCNC(=O)c2cc(-c3ccccn3)nc3ccccc23)cc1` gave Sm TGR block inactive, Pf growth 48h inconclusive and Pf growth 96h inconclusive.
Screening COc1ccc(OC)c(NC(=O)CSc2nnnn2-c2ccc3c(c2)OCO3)c1 returned Sm TGR block inactive, Pf growth 48h inconclusive, Pf growth 96h inactive, NS1 inh inactive, Cycloheximide cs inactive and Shiga toxin inh inactive.
COC(=O)c1ccccc1NC(=O)Nc1ccc(Cl)cn1 was read as Pf growth 48h inactive, Pf growth 96h inactive, NS1 inh inactive, Cycloheximide cs inactive and Shiga toxin inh inactive.
`CCC(=O)Nc1nnc(-c2ccc(OC)cc2)o1` gave Sm TGR block inactive, Pf growth 96h inactive, NS1 inh inactive, Cycloheximide cs inactive and Shiga toxin inh inactive.
CC(=O)Nc1ccc(S(=O)(=O)NCCC(=O)Nc2cc(C)ccn2)cc1 was read as Sm TGR block inactive, Pf growth 48h inactive and Pf growth 96h inactive.
`COc1ccc(-c2cccc(NC(=O)c3ccco3)c2)nn1` gave Sm TGR block inactive, Pf growth 48h inconclusive and Pf growth 96h inconclusive.
For CCc1ccc(/C=N/Nc2ncnc3nc[nH]c23)cc1 the results were Sm TGR block inactive, Pf growth 48h inactive, Pf growth 96h inactive, NS1 inh inactive, Cycloheximide cs 40 and Shiga toxin inh 82.
Screening Cc1nc2cccnc2n1-c1cccc(C(=O)N2CCN(c3ccc(Cl)cc3)CC2)c1 returned Sm TGR block inactive.
`CS(=O)(=O)c1cnc(-c2ccccc2)nc1Oc1ccc(F)cc1` gave Sm TGR block inactive, Pf growth 48h 13µM, Pf growth 96h inconclusive, NS1 inh inactive, Cycloheximide cs inactive and Shiga toxin inh inactive.
For Cc1ccc(N=Cc2c(O)[nH]c3ccccc23)c([N+](=O)[O-])c1 the results were Sm TGR block inconclusive, Pf growth 48h inactive, Pf growth 96h inactive, Cycloheximide cs 22.2 and Shiga toxin inh 63.8.
For Cc1nc(Nc2ccc(F)cc2)[nH]c(=O)c1CCC(C)C the results were Sm TGR block inactive, Pf growth 48h 5.86µM, NS1 inh inactive, Cycloheximide cs inactive and Shiga toxin inh inactive.
`O=C(COc1cccc2ccccc12)N/N=C/c1ccc(Sc2nc3ccccc3s2)o1` gave Sm TGR block inactive, Pf growth 48h inconclusive, NS1 inh inactive, Cycloheximide cs inactive and Shiga toxin inh inactive.
`O=C(/C=C/c1ccco1)NCC1COc2ccccc2O1` (stereo unspecified) gave Sm TGR block 0.891µM, Pf growth 48h inactive, Pf growth 96h inactive, NS1 inh inactive, Cycloheximide cs 35.6 and Shiga toxin inh inactive.
`CC1=C(C(=O)Nc2ccc(Cl)cc2)C(c2cccs2)n2nc(SCc3cccc(Cl)c3)nc2N1` (stereo unspecified) gave Sm TGR block inactive.
For CCOC(=O)N1CCN(S(=O)(=O)c2ccc(F)c(C(=O)Nc3cccc(Cl)c3C)c2)CC1 the results were Sm TGR block inactive, Pf growth 48h 12µM, Pf growth 96h inactive, NS1 inh inactive, Cycloheximide cs inactive and Shiga toxin inh inactive.
N#C/C(=N/Nc1ccccc1F)C(=N)N1CCOCC1 was read as Sm TGR block inactive, Pf growth 48h inactive, Pf growth 96h inactive, NS1 inh inactive, Cycloheximide cs 34 and Shiga toxin inh inactive.
For CN(C(=O)Cn1nc(C(=O)O)c2ccccc2c1=O)C1(C#N)CCCCC1 the results were Sm TGR block inconclusive, Pf growth 48h inactive and Pf growth 96h inactive.
Screening Cc1ccc(-c2csc(CC(N)=O)n2)cc1 returned Sm TGR block inactive, Pf growth 48h inactive, Pf growth 96h inconclusive, Cycloheximide cs 31.5 and Shiga toxin inh 66.3.
